Compound activity (PubChem BioAssay)
Compounds with a hit are over-represented: about 4.5% of the library has one in this group of screens.
PfHsp90 set2 – growth inhibition of PfHsp90-expressing yeast, primary screen, antimalarial PfHsp90 inhibitor project, S. cerevisiae, BacTiter-Glo luminescence, single point, set 2 | BacTiter-Glo ATP, 48 h; yeast lacking PDR1 and PDR3 efflux regulators | inhibition, % at 9.4 µM | 310,000 tested, 0.32% active;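 active = every replicate shows inhibition above about 80%, whatever the replicate mean, limit read from the data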
tim10-1 inh – growth inhibitors of tim10-1 mutant yeast, primary screen, luminescence, uHTS; S. cerevisiae tim10-1 ts strain growth, BacTiter-Glo, 24 h; 330,000 tested, 2.2% active; inhibition, % at 20 µM;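 active = inhibition of at least 40%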;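 also: mutant grown at 25 °C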
SKKanGAS inh – S. pyogenes SKKanGAS growth inhibitors in kanamycin, primary screen, streptokinase expression inhibitor project, SKKanGAS strain, BacTiter-Glo luminescence; 6 h; inhibition, % at 7.5 µM; 300,000 tested, 1.3% active;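 active = mean replicate score, as percent of positive control median, at least 50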;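 also: strain carries kanamycin resistance gene driven by streptokinase promoter and grows in 40 µg/ml kanamycin; loss of luminescence reflects streptokinase promoter inhibition or plain growth inhibition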
NALP3 yeast inh – NALP3 inflammasome inhibitors in reconstituted yeast, primary screen, luminescence, uHTS. Yeast reconstituted NLRP3/ASC/caspase-1, beta-gal luminescence, 24 h. AID 2825, 2010. 330,000 tested, 0.39% active. inhibition, % at 10 µM;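 active = inhibition of 50% or more; inactive = inhibition below 50%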
tim23-1 inh – growth inhibitors of tim23-1 mutant yeast, primary screen, luminescence, uHTS; 330,000 tested, 1.3% active; AID 463212, 2010; inhibition, % at 20 µM; S. cerevisiae tim23-1 growth, BacTiter-Glo luminescence, 24 h;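 active = growth inhibition of the mutant yeast at or above 50%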;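 also: temperature-sensitive mutant grown at 25 °C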
TIM10 inh – growth inhibitors of isogenic TIM10 control yeast, primary screen, counter-screen for tim10-1 yeast inhibitor project, luminescence, uHTS | S. cerevisiae TIM10 strain growth, BacTiter-Glo luminescence, 24 h | inhibition, % at 10 µM | 330,000 tested, 1.4% active | AID 463195, 2010;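 active = inhibition of 40% or more at the single tested concentration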;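 also: wild-type TIM10 isogenic control strain grown at permissive 25 °C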
Each line names hits and unclear results; the compound was inactive in the other large screens.

COc1cccc(-c2nnc3sc(-c4ccc(C)cc4)nn23)c1	none (no result: PfHsp90 set2)
Cc1cc(C)n(-c2nc(NCCC(C)C)c3c4c(sc3n2)COC(C)(C)C4)n1	SKKanGAS inh 64.5 (no result: PfHsp90 set2, tim10-1 inh, NALP3 yeast inh, tim23-1 inh, TIM10 inh)
CC1(c2ccccc2)CC(C)(C)N2C(=O)/C(=C3\SC(=S)NC3=O)c3cccc1c32 (stereo not given)	SKKanGAS inh 113.9 (no result: tim10-1 inh, NALP3 yeast inh, tim23-1 inh, TIM10 inh)
CC(C)(C)N(Cc1ccccc1)C(=O)COc1cccnc1[N+](=O)[O-]	SKKanGAS inh 51.7
CC(=NNc1nc2ccccc2s1)c1ncccn1	PfHsp90 set2 114.6 (no result: tim10-1 inh, SKKanGAS inh, NALP3 yeast inh, tim23-1 inh, TIM10 inh)
Cc1c(C(=O)N2CCC(Cc3ccccc3)CC2)sc2ncnc(N3CCC(C)CC3)c12	SKKanGAS inh 56
C[C@]12C=CC(=O)C=C1CCC1C2CC[C@@]2(C)C1CCC21OCCO1 (stereo not given in full)	none (no result: SKKanGAS inh)
CCCCC(=O)O[C@H]1CC[C@H]2[C@@H]3CCc4cc(O)ccc4[C@H]3CC[C@]12C	SKKanGAS inh 89
CCOC(=O)C1CCN(C(=O)COC(=O)CN(C)S(=O)(=O)c2ccc(NC(C)=O)cc2)CC1	none
O=C(c1cccs1)N1CCCC(c2nc3c(nnn3Cc3ccccc3Cl)c(=O)[nH]2)C1 (stereo not given)	none
O=C(N/C(=C\c1ccc([N+](=O)[O-])cc1)C(=O)N1CCCCC1)c1ccccc1	none
Cc1ccsc1C(=O)N1CCCC(N2CCN(c3cccc(Cl)c3)CC2)C1 (stereo not given)	none
O=C(c1ccc(N2CCN(C(=O)c3ccc(F)cc3F)CC2)cc1)c1cccc(F)c1	none
Cc1ccc(Cn2cc(/C=N/NC(=O)Cc3nnc(NC(=O)c4ccc(C)cc4)s3)c3ccccc32)cc1	SKKanGAS inh 58
COc1cc(OC)cc(C(=O)NC(=S)NNC(=O)[C@H]2C[C@@H]2c2ccccc2)c1	SKKanGAS inh 105
CCCc1nc2sc3ccccc3c(=O)c2c(=O)n1CCOC	none (no result: PfHsp90 set2)
CC(C)(C)c1ccc(C(=O)Nc2nnc(C3=COCCO3)o2)cc1	SKKanGAS inh 80.3
COc1ccc2c(c1)C(=O)N1[C@H]3c4cc(Br)ccc4OC[C@@H]3[C@H](c3ccccc3)[C@]1(C)C(=O)N2	none (no result: SKKanGAS inh)
CC(=NNc1nc2ccccc2o1)c1cc2ccccc2cn1	PfHsp90 set2 144.7 (no result: tim10-1 inh, SKKanGAS inh, NALP3 yeast inh, tim23-1 inh, TIM10 inh)
O=C(NC(=S)NNC(=O)[C@H]1C[C@@H]1c1ccccc1)c1ccc(F)cc1	SKKanGAS inh 82
CC(C)N(CCCNC(=O)Cn1ncc2c([nH]c3ccccc32)c1=O)Cc1ccccc1	none
Cc1cc(C(C)(C)CC(C)(C)C)ccc1OCCOCC[N+](C)(C)Cc1ccccc1	PfHsp90 set2 113 (no result: SKKanGAS inh)
COc1ccc(NC(=O)c2cc(-c3cc(C)cc(C)c3O)n[nH]2)cc1Cl	SKKanGAS inh 99 (no result: PfHsp90 set2)
COc1ccc(C)cc1N=Nc1ccc(O)c2ncccc12	PfHsp90 set2 109, SKKanGAS inh 94 (no result: tim10-1 inh, NALP3 yeast inh, tim23-1 inh, TIM10 inh)
CCCC(=O)Nc1ccc(-c2nc3ncccc3o2)cc1	none
CCC(CC)c1nn2c(N)c(/C=C3\C(C)=Nc4ccccc43)c(=O)nc2s1	SKKanGAS inh 62 (no result: PfHsp90 set2)
Cc1ccc(NC(=S)NNC(=O)c2ccc(N3CCOCC3)c([N+](=O)[O-])c2)cc1Cl	none
Cc1ccc(C(=O)Nc2nc(-c3ccccn3)cs2)o1	SKKanGAS inh 76.6
CCc1nc2c3cnn(-c4cc(Cl)ccc4C)c3ncn2n1	SKKanGAS inh 53.1
CN(CC1COc2ccccc2O1)C(=O)Cn1cc(C(F)(F)F)ccc1=O (stereo not given)	none (no result: SKKanGAS inh)
O=C(CC1Sc2ccccc2NC1=O)NNc1cccc(Cl)c1Cl (stereo not given)	none (no result: tim10-1 inh, SKKanGAS inh, NALP3 yeast inh, tim23-1 inh, TIM10 inh)
O=C(Nc1nnc(C2=COCCO2)o1)c1cccc(F)c1	SKKanGAS inh 63.0
CCOc1ccccc1N1CCN(C(=O)c2ccc3nc(N)sc3c2)CC1	none (no result: SKKanGAS inh)
O=C1C=C(N2CCCCC2)c2ccccc2C1=O	SKKanGAS inh 82.1 (no result: PfHsp90 set2)
COc1ccc2sc3ccccc3c(=O)c2c1	none
O=C(NCc1ccccc1)C(c1ccccc1F)N(C(=O)c1csnn1)C1CCCC1 (stereo not given)	none
COc1ccc(C2C(=O)c3ccccc3C2=O)cc1OC	none (no result: SKKanGAS inh)
